Laboratory results published in PubChem BioAssay AID1159580 (chemical genetic matrix, 2015).
Where “and” joins values, the source holds several entries; their conditions need not be identical. Equal values may be shown once. The campaign covered roughly 5,500 compounds. About 2,000 (36%) were called active. About 18% were inconclusive and are not listed. No stated cut-off is given here; in the data, active means normalized growth mostly below about 0.91 (no sharp cut-off); inconclusive means no clear call, values can overlap the other calls; inactive means mostly above about 0.92. The list shows a part of the results.

Test: chemical genetic growth profiling, strain panel (AID 1159580);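 further: tested at 20 µM; growth read once vehicle control cultures reached saturation at 30 °C; 1 = growth at the plate median or of vehicle wells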
Conditions: S. cerevisiae deletion strains, growth OD

Measured: normalized growth

CNC[C@@H](O)c1ccc(O)c(O)c1
inactive: locus YAL013W, strain DEP1, stronger effect = lower value 0.993 | locus YAL021C, strain ccr4, stronger effect = lower value 1 | locus YAL026C, strain drs2, stronger effect = lower value 0.984 | locus YAL030W, strain snc1, stronger effect = lower value 1 | locus YBL061C, strain skt5, stronger effect = lower value 1 | locus YBR009C, strain hhf1, stronger effect = lower value 0.997 | locus YBR021W, strain FUR4, stronger effect = lower value 1.02 | locus YBR023C, strain chs3, stronger effect = lower value 1.01 | locus YBR171W, strain sec66, stronger effect = lower value 1 | locus YBR229C, strain ROT2, stronger effect = lower value 0.96 | locus YBR231C, strain swc5, stronger effect = lower value 0.991 | locus YBR279W, strain paf1, stronger effect = lower value 1 | locus YCL011C, strain gbp2, stronger effect = lower value 1.02 | locus YCL016C, strain dcc1, stronger effect = lower value 1.02 | locus YCL029C, strain bik1, stronger effect = lower value 0.984 | locus YCL061C, strain MRC1, stronger effect = lower value 1.01 | locus YCL069W, strain vba3, stronger effect = lower value 1.01 | locus YCR088W, strain abp1, stronger effect = lower value 1.01 | locus YDL005C, strain med2, stronger effect = lower value 0.997 | locus YDL035C, strain GPR1, stronger effect = lower value 0.981 | locus YDL040C, strain nat1, stronger effect = lower value 1 | locus YDL074C, strain BRE1, stronger effect = lower value 0.984 | locus YDL101C, strain DUN1, stronger effect = lower value 0.986 | locus YDL185W, strain tfp1, stronger effect = lower value 0.966 | locus YDL192W, strain arf1, stronger effect = lower value 0.979 | locus YDR001C, strain nth1, stronger effect = lower value 1.01 | locus YDR069C, strain doa4, stronger effect = lower value 0.989 | locus YDR101C, strain arx1, stronger effect = lower value 0.982 | locus YDR137W, strain rgp1, stronger effect = lower value 1.03 | locus YDR159W, strain sac3, stronger effect = lower value 1 | locus YDR162C, strain NBP2, stronger effect = lower value 0.977 | locus YDR195W, strain ref2 0.989 | locus YDR297W, strain sur2, stronger effect = lower value 0.995 | locus YDR318W, strain mcm21, stronger effect = lower value 0.983 | locus YDR334W, strain swr1, stronger effect = lower value 0.993 | locus YDR335W, strain msn5, stronger effect = lower value 1 | locus YDR388W, stronger effect = lower value 0.99 | locus YDR392W, strain spt3, stronger effect = lower value 0.93 | locus YDR502C, strain sam2, stronger effect = lower value 0.996 | locus YEL003W, strain gim4, stronger effect = lower value 1 | locus YEL037C, strain rad23, stronger effect = lower value 1 | locus YEL061C, strain CIN8 (second series), stronger effect = lower value 1.01 | locus YEL061C, strain CIN8, stronger effect = lower value 0.978 | locus YER015W, strain faa2, stronger effect = lower value 1.01 | locus YER016W, strain bim1, stronger effect = lower value 1.01 | locus YER110C, stronger effect = lower value 0.984 | locus YER111C, strain swi4, stronger effect = lower value 1.02 | locus YER155C, strain BEM2 (second series), stronger effect = lower value 0.988 | locus YER155C, strain BEM2, stronger effect = lower value 1 | locus YER167W, strain BCK2, stronger effect = lower value 1.01 | locus YFR010W, strain ubp6, stronger effect = lower value 0.993 | locus YGL078C, strain dbp3, stronger effect = lower value 0.993 | locus YGL086W, strain mad1, stronger effect = lower value 0.977 | locus YGL167C, strain pmr1, stronger effect = lower value 1 | locus YGL173C, strain kem1, stronger effect = lower value 1 | locus YGL227W, strain vid30, stronger effect = lower value 1 | locus YGL240W, strain doc1, stronger effect = lower value 0.989 | locus YGL248W, strain PDE1, stronger effect = lower value 1 | locus YGL253W, strain hxk2, stronger effect = lower value 1.01 | locus YGR135W, strain pre9, stronger effect = lower value 1.04 | locus YGR229C, strain SMI1, stronger effect = lower value 0.99 | locus YGR252W, strain gcn5, stronger effect = lower value 1.02 | locus YHR013C, strain ard1, stronger effect = lower value 1.04 | locus YHR027C, strain rpn1, stronger effect = lower value 1.01 | locus YHR030C, strain SLT2, stronger effect = lower value 0.999 and 1.05 | locus YHR079C, strain IRE1 (second series), stronger effect = lower value 0.951 | locus YHR079C, strain IRE1, stronger effect = lower value 1.04 | locus YHR094C, strain hxt1, stronger effect = lower value 0.977 | locus YHR129C, strain ARP1, stronger effect = lower value 0.999 | locus YHR142W, strain chs7, stronger effect = lower value 1.02 | locus YHR200W, strain rpn10, stronger effect = lower value 0.97 | locus YIL066C, strain RNR3, stronger effect = lower value 0.986 | locus YIL073C, strain SPO22, stronger effect = lower value 1.02 | locus YIL125W, strain kgd1, stronger effect = lower value 0.983 | locus YIR030C, strain dcg1, stronger effect = lower value 0.999 | locus YJL092W, strain hpr5, stronger effect = lower value 1.01 | locus YJL095W, strain BCK1 (second series), stronger effect = lower value 1.01 | locus YJL095W, strain BCK1, stronger effect = lower value 1.03 and 1.07 | locus YJL115W, strain asf1, stronger effect = lower value 0.996 | locus YJL129C, strain trk1, stronger effect = lower value 1 | locus YJL134W, strain LCB3, stronger effect = lower value 0.993 | locus YJL154C, strain vps35, stronger effect = lower value 1 | locus YJL164C, strain tpk1, stronger effect = lower value 0.995 | locus YJL166W, strain qcr8, stronger effect = lower value 1.01 | locus YJL168C, strain set2, stronger effect = lower value 0.987 | locus YJL187C, strain SWE1 (second series), stronger effect = lower value 0.981 | locus YJL187C, strain SWE1, stronger effect = lower value 1 | locus YJR043C, strain POL32, stronger effect = lower value 0.978 | locus YJR066W, strain TOR1, stronger effect = lower value 0.985 | locus YJR075W, strain HOC1, stronger effect = lower value 0.994 | locus YKL009W, strain mrt4, stronger effect = lower value 0.986 | locus YKL068W, stronger effect = lower value 0.977 | locus YKL085W, strain MDH1 (second series), stronger effect = lower value 0.996 | locus YKL085W, strain MDH1, stronger effect = lower value 0.996 | locus YKL160W, strain elf1, stronger effect = lower value 1.03 | locus YKR001C, strain vps1, stronger effect = lower value 0.982 | locus YKR026C, strain gcn3, stronger effect = lower value 1 | locus YKR091W, strain srl3, stronger effect = lower value 1.01 | locus YLL001W, strain dnm1, stronger effect = lower value 1.01 | locus YLL026W, stronger effect = lower value 1 | locus YLL041C, strain sdh2, stronger effect = lower value 1 | locus YLR027C, strain aat2, stronger effect = lower value 1 | locus YLR039C, strain RIC1, stronger effect = lower value 1.03 | locus YLR058C, strain SHM2, stronger effect = lower value 0.984 | locus YLR102C, strain apc9, stronger effect = lower value 0.968 | locus YLR113W, strain HOG1, stronger effect = lower value 1.08 | locus YLR221C, strain rsa3, stronger effect = lower value 1.02 | locus YLR258W, strain gsy2, stronger effect = lower value 1.02 | locus YLR262C, strain YPT6 (second series), stronger effect = lower value 1 | locus YLR262C, strain YPT6, stronger effect = lower value 0.947 | locus YLR268W, strain sec22, stronger effect = lower value 0.972 | locus YLR320W, strain mms22, stronger effect = lower value 1.03 | locus YLR330W, strain CHS5, stronger effect = lower value 0.992 | locus YLR342W, strain FKS1 (second series), stronger effect = lower value 0.999 | locus YLR342W, strain FKS1, stronger effect = lower value 1.01 | locus YLR357W, strain rsc2, stronger effect = lower value 0.957 | locus YLR370C, strain arc18, stronger effect = lower value 1.01 | locus YLR371W, strain rom2, stronger effect = lower value 0.983 | locus YLR384C, strain iki3, stronger effect = lower value 0.999 | locus YLR418C, strain cdc73, stronger effect = lower value 0.996 | locus YML016C, strain PPZ1, stronger effect = lower value 0.994 | locus YML032C, strain rad52, stronger effect = lower value 0.997 | locus YML120C, strain ndi1, stronger effect = lower value 1.03 | locus YML124C, strain tub3, stronger effect = lower value 0.983 | locus YMR058W, strain fet3, stronger effect = lower value 1 | locus YMR078C, strain ctf18, stronger effect = lower value 0.99 | locus YMR125W, strain sto1, stronger effect = lower value 0.991 | locus YMR129W, stronger effect = lower value 1.01 | locus YMR205C, strain PFK2, stronger effect = lower value 1.04 | locus YMR223W, strain ubp8, stronger effect = lower value 1.02 | locus YMR231W, strain pep5, stronger effect = lower value 0.999 | locus YMR263W, strain SAP30, stronger effect = lower value 0.995 | locus YMR307W, strain GAS1, stronger effect = lower value 1.05 | locus YNL067W, strain RPL9B, stronger effect = lower value 0.992 | locus YNL071W, strain lat1, stronger effect = lower value 1.02 | locus YNL153C, strain GIM3, stronger effect = lower value 0.993 | locus YNL183C, strain NPR1, stronger effect = lower value 0.99 | locus YNL209W, strain ssb2, stronger effect = lower value 1 | locus YNL233W, strain BNI4, stronger effect = lower value 0.999 | locus YNL248C, strain rpa49, stronger effect = lower value 1.02 | locus YNL250W, strain rad50, stronger effect = lower value 0.96 | locus YNL271C, strain bni1, stronger effect = lower value 0.988 | locus YNL298W, strain CLA4, stronger effect = lower value 0.979 | locus YNL307C, strain MCK1, stronger effect = lower value 0.905 | locus YNL322C, strain KRE1 (second series), stronger effect = lower value 1.02 | locus YNL322C, strain KRE1, stronger effect = lower value 1 | locus YNR049C, strain mso1, stronger effect = lower value 1 | locus YNR052C, strain pop2, stronger effect = lower value 0.984 | locus YOL012C, strain htz1 0.8 | locus YOL147C, strain pex11, stronger effect = lower value 0.989 | locus YOR001W, strain rrp6, stronger effect = lower value 1.01 | locus YOR061W, strain CKA2, stronger effect = lower value 0.967 | locus YOR069W, strain VPS5, stronger effect = lower value 0.991 | locus YOR070C, strain gyp1, stronger effect = lower value 1 | locus YOR080W, strain dia2, stronger effect = lower value 0.997 | locus YOR083W, strain WHI5, stronger effect = lower value 1.03 | locus YOR106W, strain vam3, stronger effect = lower value 1.02 | locus YOR136W, strain idh2, stronger effect = lower value 0.965 | locus YOR144C, strain elg1, stronger effect = lower value 0.986 | locus YOR184W, strain ser1, stronger effect = lower value 0.982 | locus YOR231W, strain MKK1, stronger effect = lower value 1.07 | locus YOR265W, strain rbl2, stronger effect = lower value 1 | locus YOR270C, strain vph1, stronger effect = lower value 1.05 | locus YOR290C, strain snf2, stronger effect = lower value 0.955 | locus YOR316C, strain cot1, stronger effect = lower value 0.966 | locus YPL051W, strain arl3, stronger effect = lower value 0.998 | locus YPL055C, strain LGE1, stronger effect = lower value 1.02 | locus YPL078C, strain atp4, stronger effect = lower value 1.01 | locus YPL106C, strain sse1, stronger effect = lower value 0.984 | locus YPL240C, strain hsp82, stronger effect = lower value 1.01 | locus YPL256C, strain CLN2, stronger effect = lower value 1.03 | locus YPR119W, strain clb2, stronger effect = lower value 0.968 | locus YPR141C, strain kar3, stronger effect = lower value 0.975 | locus YPR163C, strain tif3, stronger effect = lower value 0.986 | locus YPR167C, strain met16, stronger effect = lower value 0.989 | strain wtn01, stronger effect = lower value 1
